H9c2 protect – myocardial damage modulation in H9c2 cells. actives 0.63% (n = 360,000). protection from H2O2 cell death, % at 20 µM. H9c2 cardiomyocytes, H2O2 injury protection, ATPLite, 2 h;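 active means compounds giving at least 50% protection of heart cells from peroxide-induced death in the single-dose screen, raw or plate-pattern-corrected value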
NadD block – NadD (S. aureus) enzyme inhibition. purified NadD enzyme, colorimetric absorbance read-out. inhibition, % at 20 µM. actives 0.78% (n = 360,000). AID 602399; in the data active means inhibition above about 26%
A3G deaminase – APOBEC3G (human) deaminase inhibition; Q9HC16; recombinant A3G, ssDNA deamination FAM/TAMRA fluorescence; inhibition, % at 20 µM; actives 0.28% (n = 330,000); AID 493012;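 active means inhibition of at least 40% at 20 µM, with no more than 30% in the related APOBEC3A deaminase screen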
Target sequence (Q9HC16 whole entry, looked up): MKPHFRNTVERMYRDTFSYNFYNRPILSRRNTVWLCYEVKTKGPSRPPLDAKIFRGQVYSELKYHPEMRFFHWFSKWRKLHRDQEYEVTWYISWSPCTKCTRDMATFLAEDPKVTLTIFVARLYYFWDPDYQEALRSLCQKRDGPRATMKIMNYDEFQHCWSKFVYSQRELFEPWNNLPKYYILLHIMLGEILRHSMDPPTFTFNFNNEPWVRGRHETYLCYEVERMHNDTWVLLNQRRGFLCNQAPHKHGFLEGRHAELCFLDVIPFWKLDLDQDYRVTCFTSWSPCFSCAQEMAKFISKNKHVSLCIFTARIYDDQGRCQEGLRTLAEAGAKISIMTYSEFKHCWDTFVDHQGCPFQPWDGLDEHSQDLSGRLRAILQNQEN
PfG6PD inh – PfG6PD (Plasmodium falciparum) enzyme inhibition; PfGluPho enzyme, NADPH resazurin-diaphorase fluorescence; inhibition, % at 20 µM; actives 0.78% (n = 350,000);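 active means inhibition reaching at least a set limit at 20 µM in the primary screen, cut at about 59% in these data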
APOBEC3A inh – inhibitors of human APOBEC3A DNA deaminase; inhibition, % at 20 µM; actives 0.41% (n = 330,000); recombinant A3A, FAM/TAMRA ssDNA deamination fluorescence; P31941;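 active means at least 40% inhibition at 20 µM here, with at most 30% in a related deaminase screen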
Target sequence (P31941 whole entry, looked up): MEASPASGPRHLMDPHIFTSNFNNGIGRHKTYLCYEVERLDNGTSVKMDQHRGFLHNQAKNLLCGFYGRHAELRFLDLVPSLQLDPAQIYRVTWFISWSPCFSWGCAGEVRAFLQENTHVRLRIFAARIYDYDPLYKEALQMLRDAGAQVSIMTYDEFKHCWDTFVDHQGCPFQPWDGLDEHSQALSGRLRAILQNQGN
TAG inh – inhibitors of triacylglycerol accumulation; H9c2 cells, Nile Red lipid (TAG) fluorescence; cells loaded with 200 µM oleic acid; inhibition, % at 12.5 µM; actives 0.66% (n = 230,000);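 active means pattern-corrected inhibition of lipid staining of at least 50% with the nuclear-stain viability signal not falling by more than 50%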
PfG6PD confirm – confirmation of Plasmodium falciparum G6PD inhibitors; actives 34% (n = 2,400); shares compounds with PfG6PD inh; inhibition, % at 20 µM; recombinant PfGluPho, NADPH-diaphorase-resazurin fluorescence;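 active means inhibition of at least 50% at 20 µM in any single replicate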
Diaph ctr 10uM – inhibits diaphorase or oxidizes, flagging false PfG6PD hits; shares compounds with PfG6PD inh; diaphorase-coupled resazurin reduction, fluorescence, NADPH 10 uM; inhibition, % at 20 µM; actives 39% (n = 820);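 active means average inhibition reaching 50% or more with the compound at 20 µM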;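 further: resorufin red fluorescence formed as diaphorase reduces resazurin using NADPH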
Diaphorase 30uM – diaphorase inhibition or oxidation at 30 uM NADPH. shares compounds with PfG6PD inh. Diaphorase/resazurin coupled assay, resorufin fluorescence. inhibition, % at 20 µM. actives 29% (n = 820);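 active means inhibition averaging 50% or more, tested at 20 µM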
Hits are given with their value. Rows were chosen to be rich in hits. Some 2.9% of all compounds tested hit in one or more screens of this group.

`Cc1ccc(-n2nc3c(c2NC(=O)C(C)(C)C)CSC3)c(C)c1` gave H9c2 protect inactive, NadD block inactive, A3G deaminase inactive, PfG6PD inh inactive and APOBEC3A inh inactive.
O=C1/C(=C\c2ccc(O)cc2)SC(=S)N1Cc1ccccc1 was read as H9c2 protect inactive, NadD block inactive, A3G deaminase inactive, PfG6PD inh inactive and APOBEC3A inh inactive.
Screening O=Cc1ccccc1-n1cccn1 returned H9c2 protect inactive, NadD block inactive, A3G deaminase inactive, PfG6PD inh inactive, APOBEC3A inh inactive and TAG inh inactive.
`FC(F)(F)c1cc(CO[C@@H]2CCCN[C@@H]2c2ccccc2)cc(C(F)(F)F)c1` gave H9c2 protect inactive, NadD block inactive, A3G deaminase inactive, PfG6PD inh 66.6, APOBEC3A inh inactive, TAG inh inactive and PfG6PD confirm inactive.
COc1ccccc1OCCCn1cc(C#N)c2ccccc21 was read as H9c2 protect inactive, NadD block inactive, A3G deaminase inactive, PfG6PD inh 113, APOBEC3A inh inactive, TAG inh inactive, PfG6PD confirm 69, Diaph ctr 10uM 65 and Diaphorase 30uM 58.
Cc1ccc(OCCSc2nnc(-c3cccs3)n2C)cc1 was read as H9c2 protect inactive, NadD block inactive, A3G deaminase inactive, PfG6PD inh inactive, APOBEC3A inh inactive and TAG inh inactive.
CC1(c2ccc([N+](=O)[O-])cc2)Nc2ccccc2S1 (stereo unspecified) was read as H9c2 protect inactive, NadD block inactive, A3G deaminase inactive, PfG6PD inh 72, APOBEC3A inh inactive and PfG6PD confirm inactive.
`Cc1[nH]c2ccccc2c1/C=C/c1cc[n+](C)cc1` gave H9c2 protect inactive, NadD block inactive, PfG6PD inh inactive and TAG inh inactive.
COc1ccccc1Nc1nc(-c2sc(NC(=O)c3ccco3)nc2C)cs1 was read as H9c2 protect inactive, NadD block inactive, A3G deaminase inactive, PfG6PD inh inactive, APOBEC3A inh inactive and TAG inh inactive.
Screening Cn1c(SCc2ccc([N+](=O)[O-])cc2)nnc1-c1ccncc1 returned H9c2 protect inactive, NadD block inactive, A3G deaminase inactive, PfG6PD inh inactive and APOBEC3A inh inactive.
`CCCCCC(=O)N/N=C/c1ccc([N+](=O)[O-])o1` gave H9c2 protect inactive, NadD block inactive, A3G deaminase inactive, PfG6PD inh inactive and APOBEC3A inh inactive.
Screening N#Cc1ccccc1OCCCN1CCC(Cc2ccccc2)CC1 returned H9c2 protect inactive, NadD block inactive, A3G deaminase inactive, PfG6PD inh inactive and APOBEC3A inh inactive.
Cc1ccc(NS(=O)(=O)c2ccccc2)c2c1CC(C)(C)O2 was read as H9c2 protect inactive, NadD block inactive, A3G deaminase inactive, PfG6PD inh 92.0, APOBEC3A inh inactive, TAG inh inactive, PfG6PD confirm 64.8, Diaph ctr 10uM 54.2 and Diaphorase 30uM 50.4.
For CC(=O)C(Sc1ncnc2c1nnn2-c1ccc(F)cc1)C(=O)N(C)C (stereo unspecified) the results were A3G deaminase inactive, PfG6PD inh 61.9, APOBEC3A inh inactive and PfG6PD confirm inactive.
For O=C(CCc1ccc(S(=O)(=O)N2CCOCC2)cc1)N/N=C/c1ccc(O)c(O)c1O the results were H9c2 protect inactive, NadD block inactive, A3G deaminase inactive, PfG6PD inh 68, APOBEC3A inh inactive, TAG inh inactive, PfG6PD confirm 60, Diaph ctr 10uM inactive and Diaphorase 30uM inactive.
CCC(c1ccc(O)c(O)c1)C(CC)c1ccc(O)c(O)c1 (stereo unspecified) was read as H9c2 protect inactive, NadD block inactive, PfG6PD inh 78, TAG inh inactive, PfG6PD confirm 57, Diaph ctr 10uM inactive and Diaphorase 30uM inactive.
For Cn1cc(/C=C(\C#N)C(=O)Nc2ncc(Cc3cccc(Cl)c3)s2)c2ccccc21 the results were A3G deaminase inactive and APOBEC3A inh inactive.
Oc1ccc(C2C[C@H]3CC[C@@H]2C3)cc1O (stereo partly specified) was read as H9c2 protect inactive, NadD block inactive, A3G deaminase inactive, PfG6PD inh 79.4, APOBEC3A inh inactive, PfG6PD confirm 77.2, Diaph ctr 10uM inactive and Diaphorase 30uM inactive.
`O=C(CCc1ccc(O)c(O)c1)N/N=C/c1cc2c(cc1[N+](=O)[O-])OCO2` gave H9c2 protect inactive, NadD block inactive, A3G deaminase inactive, PfG6PD inh 68, APOBEC3A inh inactive, TAG inh inactive, PfG6PD confirm 65, Diaph ctr 10uM inactive and Diaphorase 30uM inactive.
`COc1ccccc1-c1nc(C(=O)NCC2CCCO2)cc2c1[nH]c1ccccc12` (stereo unspecified) gave H9c2 protect inactive, NadD block inactive, A3G deaminase inactive, PfG6PD inh 63.6, APOBEC3A inh inactive and PfG6PD confirm inactive.
`Cn1c(C(=O)NCCCN2CCCCCC2)cc2c(=O)n(C)c3ccccc3c21` gave H9c2 protect inactive, NadD block inactive, A3G deaminase inactive, PfG6PD inh 60.0, APOBEC3A inh inactive, TAG inh inactive and PfG6PD confirm inactive.
Screening Cn1c(=O)c(=O)n(C)c2cc(S(=O)(=O)N3CCCC3C(=O)NCc3cccs3)ccc21 (stereo unspecified) returned H9c2 protect inactive, NadD block inactive, A3G deaminase inactive, PfG6PD inh inactive, APOBEC3A inh inactive and TAG inh inactive.
For O=C(Nc1ccc2c(c1)OCCO2)c1cc2ccccc2o1 the results were H9c2 protect inactive, NadD block inactive, A3G deaminase inactive, PfG6PD inh 72, APOBEC3A inh inactive, TAG inh inactive and PfG6PD confirm inactive.
Cc1cc(C(=O)N/N=C/C=C/c2ccc([N+](=O)[O-])cc2)n[nH]1 was read as H9c2 protect inactive, NadD block inactive, A3G deaminase inactive, PfG6PD inh inactive and APOBEC3A inh inactive.
Screening Cc1ccc(S(=O)(=O)N(C)C[C@H]2OCCCC[C@@H](C)Oc3ccc(NC(=O)Cc4ccccc4)cc3C(=O)N([C@H](C)CO)C[C@@H]2C)cc1 returned H9c2 protect inactive, NadD block inactive, PfG6PD inh inactive and TAG inh inactive.
`O=S1(=O)CC(N2CCCCC2)CN1Cc1cn(Cc2cccc(C(F)(F)F)c2)nn1` (stereo unspecified) gave NadD block inactive.
